In the library only some 9.4% were active in any assay of this set; here they are far more common.
ELG1 repair inh = ELG1-dependent DNA repair inhibition; Potency, µM (doses to about 46.1 µM), without a hit: at the top dose activity change, negative = inhibition, usual class: inhibitors; HEK293T ELG1-luciferase reporter, luminescence, 16 h; DNA damage induced by 5-fluorouridine; 2.3% of 330,000 active; AID 504467; also: % is scaled to controls: 0 for no effect and ±100 for the full control effect; nearly all actives have a fitted effect of over 55% in size
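Step one: seed 2,000 cells per well. Step two: pin-transfer compound or DMSO alongside 5-fluorouridine. Step three: incubate 16 hr, 37 °C, 5% CO2. Step four: add ONE-Glo, wait 30 min, read luminescence.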
Rab9 promoter act = activates the Rab9 promoter. Huh7 Rab9 promoter-luciferase reporter, luminescence, 24 h. Potency, µM (top dose mostly 9.22 µM), inactives show top-dose activation, negative = inhibition, most hits filed as activators. 2.8% of 320,000 active. AID 485297; also: % of control where 0% means no effect; nearly all actives have a fitted effect of over 60% in size
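Steps: seed 1500 Huh7 Rab9-luc cells per well, rest 2 h at 37 °C; add compound in DMSO; incubate 24 h; add luciferase reagent, 10 min ambient; read luminescence.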
ELG1 genotox = induces genotoxicity in HEK293T cells with luciferase-tagged ELG1. HEK293T ELG1-luciferase reporter, luminescence, 16 h. Potency, µM (top dose mostly 46 µM), for the others: top-dose activity change, positive = activation, usual class: activators. 1.3% of 330,000 active. AID 504466; also: % of control where 0% means no effect; nearly all actives have a fitted effect of over 60% in size
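Quantitative HTS format in 1536-well plates. HEK293T ELG1-luciferase reporter cells receive test compound and are incubated 16 hr at 37 °C, 5% CO2; ONE-Glo added, 30 min room temperature, then luminescence read.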
SMN2 splice up = enhancers of SMN2 splice variant expression | HEK293 SMN2-luciferase splicing reporter, luminescence, 30-36 h | Potency, µM (titrated, usually from 46.1 µM), for inactives: top-dose activity change, positive = activation, actives largely listed as activators | 2.8% of 210,000 active; also: % of control where 0% means no effect; nearly all actives have a fitted effect of over 55% in size
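qHTS luciferase splicing reporter: luminescence rises when SMN2 exon 7 is included in transfected HEK293 cells. Compound exposure lasted 30-36 h at 37C, with 4.5 mM final sodium butyrate as control, followed by a ONE-Glo read.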
NPC1 prom act = activators of NPC1 promoter | 2.4% of 320,000 active | Potency, µM (doses to about 9.22 µM), for inactives: top-dose activation, hits mostly activators | Huh7 NPC1 promoter luciferase reporter, 24 h; also: % of control where 0% means no effect; nearly all actives have a fitted effect of over 60% in size
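Luminescence read-out of NPC1 promoter-driven luciferase in stably transfected Huh7 cells; compounds delivered in DMSO and left 24 h at 37C, 5% CO2, qHTS titration format.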
FLuc modulator = firefly luciferase modulation, counter-screen for miR-21 project. P08659. purified FLuc, Km substrates, luminescence inhibition. Potency, µM (titrated, usually from 57.5 µM), without a hit: at the highest dose activity change, negative = inhibition, hits mostly inhibitors. AID 588342. 6.9% of 360,000 active;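 also: plate controls were vehicle for no effect and reference inhibitor for full effect; nearly all actives have a fitted effect of over 55% in size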
Target sequence (P08659 whole entry, looked up): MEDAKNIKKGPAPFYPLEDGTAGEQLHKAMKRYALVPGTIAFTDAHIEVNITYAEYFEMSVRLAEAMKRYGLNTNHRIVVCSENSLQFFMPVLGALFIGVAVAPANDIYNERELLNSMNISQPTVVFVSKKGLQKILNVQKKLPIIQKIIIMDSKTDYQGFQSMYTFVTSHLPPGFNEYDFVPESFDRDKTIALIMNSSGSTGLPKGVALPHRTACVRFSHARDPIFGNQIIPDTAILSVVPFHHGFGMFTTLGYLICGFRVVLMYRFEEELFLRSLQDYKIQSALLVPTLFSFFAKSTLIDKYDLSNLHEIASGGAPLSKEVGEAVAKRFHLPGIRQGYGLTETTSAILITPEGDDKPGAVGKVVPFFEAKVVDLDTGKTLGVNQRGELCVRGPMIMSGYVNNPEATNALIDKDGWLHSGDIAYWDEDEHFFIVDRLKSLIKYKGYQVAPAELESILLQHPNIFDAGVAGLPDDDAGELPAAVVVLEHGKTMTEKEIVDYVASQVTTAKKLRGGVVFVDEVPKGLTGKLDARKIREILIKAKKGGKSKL
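Purified P. pyralis luciferase (10nM final) with 10uM D-luciferin and 10uM ATP (Km levels) in 50mM Tris acetate pH 7.5, 10mM Mg acetate, 0.01% Tween-20, 0.05% BSA; qHTS 6-point titration, ~60 µM downward; luminescence read.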
Starred values were filed as active, the others as inactive; ? = inconclusive; / = no result shown. Calls follow the shape of the dose curve; as a rule, active = well fitted curve in the direction sought with a large enough effect; inconclusive = small, poorly fitted or top-dose-only effect, or another doubt; inactive = no such curve, though single readings can be large; an effect the other way counts as inactive or inconclusive. Potency is read from the fitted curve at half-maximal effect.

SMILES	ELG1 repair inh	Rab9 promoter act	ELG1 genotox	SMN2 splice up	NPC1 prom act	FLuc modulator
COc1ccc(-c2csc3ncnc(N4CCN(c5cccc(OC)c5)CC4)c23)cc1	6.5µM*	0%	-19%	/	0%	-1%
COc1ccc(Oc2nc(-c3ccccn3)nc3ccccc23)cc1	9.2µM*	-3%	-6%	/	-1%	-18%
Cc1ccccc1-c1nnc(SCC(=O)N2CCCc3ccccc32)o1	/	/	/	-11%	/	?
Oc1ccccc1-c1nc(/C=C/c2ccccc2Cl)no1	/	/	/	-2%	/	0.19µM*
Cc1cc(NC(=O)c2ccccc2)ncc1NC(=O)c1ccco1	?	1.4µM*	1.6µM*	8.9µM*	2µM*	11µM*
Cc1nc(C)c(-c2csc(NCc3ccccc3)n2)s1	0%	10%	9%	-40%	24%	?
COCCn1c(SCC(=O)c2cc(C)n(C)c2C)nc2ccccc2c1=O	8%	24%	1%	18%	16%	?
COc1ccc(OC)c(Nc2ncnc3ccccc23)c1	6%	12%	-2%	-5%	0%	?
Cc1sc(NC(=O)c2cccs2)c(C(N)=O)c1C	?	?	?	10µM*	18%	11µM*
Cc1cccc(-c2nnc(-c3ccc(N)cc3)o2)c1	?	2.8µM*	?	4.5µM*	?	3.4µM*
Cc1cccc(N2CCN(C(=O)c3cc4c(=O)[nH]c5ccc(C)cc5c4s3)CC2C)c1 (stereo not drawn)	/	/	/	-9%	/	-7%
COc1cccc(CNC(=O)C(C)n2ncn3cccc3c2=O)c1OC (stereo not drawn)	/	/	/	/	/	6µM*
COc1ccccc1OCc1ccc(C(=O)N(C)C)o1	?	-8%	18%	?	2%	?
CCCn1c(=O)n(C)c(=O)c2c(SCC(=O)Nc3cc(C)on3)nc(C(C)(C)C)nc21	8.2µM*	-4%	-5%	/	-11%	0%
O=C(Nc1cccnc1Cl)c1cc2ccccc2o1	?	1.3µM*	9.2µM*	/	1.6µM*	5.4µM*
O=C(Cc1ccccc1[N+](=O)[O-])OCN1C(=O)c2ccccc2C1=O	1%	10%	5%	/	-10%	9.5µM*
CC(=O)SC1CC2=CC(=O)CC[C@]2(C)C2CC[C@@]3(C)[C@@H](CC[C@@]34CCC(=O)O4)C12 (stereo partly drawn)	/	/	/	-6%	/	/
Cn1c(=O)c(=O)n(C)c2cc(N3CCCC3)c(NC(=O)c3ccc(C(C)(C)C)cc3)cc21	/	/	/	-5%	/	-10%
Cc1ccc(NC(=O)/C(C#N)=C\c2ccc(Cl)cc2Cl)cc1C	/	/	/	-15%	/	-19%
CC1(C)c2ccccc2-c2nc3ccccc3cc2C1O (stereo not drawn)	?	4%	0%	/	-5%	15µM*
CCOC(=O)c1cc(=O)n2nc(-c3ccc(C)cc3)nc2s1	23%	2%	0%	1%	0%	3µM*
CC1CCN(S(=O)(=O)c2ccc3c(ccn3CC(=O)NCc3ccccc3F)c2)CC1	/	/	/	/	/	0%
Cc1ccc(NC(=O)c2cc(-c3ccccc3)nn2-c2ccccc2)cc1	?	2%	-1%	-30%	0%	-2%
CC(C)c1onc(C(=O)Nc2cccc(Cl)c2)c1[N+](=O)[O-]	0%	?	3%	-27%	-2%	?
CCOC(=O)c1ccc(NC(=O)CC2C(=O)N(c3ccccc3)C(=O)N2C2CCCCC2)cc1 (stereo not drawn)	/	/	/	14%	/	4%
COc1ccc(CCNC(=O)CCn2c(=O)c3cccn3c3ccc(F)cc32)cc1OC	/	/	/	/	/	-9%
